This is a sample that favours compounds with a hit; in the whole collection about 4.7% have one here.
D1 antagonist – blocks dopamine activation of the human D1 receptor | P21728 | HEK293 TREx D1 cells, calcium flux, dopamine EC80; hits give low values | activity change, negative = inhibition, % at 10 µM | 360,000 tested, 3.2% active; in the data active = activity change below about -30%; note: % is set by controls: 0 for no effect and ±100 for the full control effect
Target sequence (P21728 whole entry, looked up): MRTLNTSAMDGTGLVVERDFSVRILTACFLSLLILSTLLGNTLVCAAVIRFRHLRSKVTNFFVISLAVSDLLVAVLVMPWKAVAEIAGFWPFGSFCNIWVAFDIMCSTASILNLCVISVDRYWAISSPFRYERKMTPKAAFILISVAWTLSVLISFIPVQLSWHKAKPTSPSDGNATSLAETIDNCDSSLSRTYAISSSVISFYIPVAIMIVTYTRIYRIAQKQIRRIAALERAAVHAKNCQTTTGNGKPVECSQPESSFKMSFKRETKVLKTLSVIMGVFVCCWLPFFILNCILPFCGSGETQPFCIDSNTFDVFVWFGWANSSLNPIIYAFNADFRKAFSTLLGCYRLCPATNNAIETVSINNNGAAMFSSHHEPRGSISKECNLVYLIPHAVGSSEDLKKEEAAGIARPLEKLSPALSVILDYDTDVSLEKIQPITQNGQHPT
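Antagonism measured as reduced calcium response to an EC80 dopamine addition following 180 s compound pre-read; cells were inducible HEK293 Trex D1 plated overnight at 30 C, read kinetically at 1 cycle/sec.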
D1 agonist – human D1 receptor agonism; 360,000 tested, 1% active; activation, % at 2 µM; HEK293 T-REx D1 cells, calcium flux, agonist mode; P21728; AID 504660; note: 0% is about no effect
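Inducible HEK293 T-REx D1 cells, force-coupled to calcium signalling, were plated at 4000 cells/well with tetracycline and held overnight at 30 C. After no-wash calcium dye loading, compound-evoked calcium rise over 180 s flagged agonists.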
TRHR PAM – TRH receptor (human) allosteric enhancement; P34981; TRHR cells, fluo-8 calcium fluorescence, EC20 TRH enhancement; enhancement, % at 2 µM; 360,000 tested, 0.66% active; AID 493056; in the data active = enhancement above about 30%; note: 0% is about no effect
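Enhancer read-out: after compound pinning and an initial kinetic agonist-mode read, an EC20 of TRH (10 nM final) was injected and fluo-8 calcium signal (Ex 480/Em 530) followed at 1 s/cycle for 100 cycles in TRHR-expressing cells.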
TRHR ag – TRH receptor (human) agonism | TRHR cells, calcium flux fluo-8, FDSS agonist mode | activation, % at 2 µM | 360,000 tested, 0.18% active; note: 0% is about no effect
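Steps: seed TRHR cells overnight; add fluo-8 no-wash Ca dye, RT 30 min–1.5 h; record 10 s baseline; pin-transfer compounds; monitor fluorescence 1 cycle/s for the agonist window. Calcium increases flag candidate agonists.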
D1 PAM – enhances dopamine response at the human D1 receptor; HEK293 TREx D1 cells, calcium flux, dopamine EC20 potentiation; potentiation, % at 10 µM; P21728; 360,000 tested, 0.036% active; in the data active = potentiation above about 30%; note: 0% is about no effect
* = called active by the depositor; . = no result given; ! = not active in a repeat. Cut-off read from the data, not from the text of the source, unless noted: active = activation above about 30%; inactive = the rest.

SMILES | D1 antagonist | D1 agonist | TRHR PAM | TRHR ag | D1 PAM
O=C(O)CC(CNS(=O)(=O)c1ccccc1)c1ccccc1 (stereo not given) | -33.4* | -1.3 | -5.2 | 0.7 | -8.1
Cc1ccc(C)n1-c1c(C(=O)NCCCN2CCN(c3ccc(F)cc3)CC2)sc2ncccc12 | -56.3* | 0.7 | 2.0 | -0.9 | -4.7
COc1ccc(-n2nc(C(=O)N3CCCC(C)C3)c3c4ccccc4n(C)c3c2=O)cc1Cl (stereo not given) | 15.4 | -1.6 | -4.9 | 0.3 | 7.5
CC(=O)c1cccc(NC(=O)C2CCCN(c3nnc(-n4cccc4)s3)C2)c1 (stereo not given) | 3.3 | 0.4 | 0.2 | -0.6 | -1.4
COc1ccccc1/C=N/NC(=O)c1c(-c2ccccc2)noc1C | 4.6 | -2.1 | -2.5 | -2.0 | -8.0
O=C(/C=C/c1ccc([N+](=O)[O-])cc1)Nc1ncc([N+](=O)[O-])s1 | -24.3 | 24.2 | -4.8 | 2.5 | -4.7
CCN1CCN(CCOc2ccccc2OCc2ccccc2)CC1 | -32.0* | 4.1 | 5.7 | 0.1 | -1.1
CCOC(=O)Cn1c(=O)oc2cc(S(=O)(=O)N3CCN(c4ccccc4F)CC3)ccc21 | -27.2 | 6.6 | -7.3 | 0.7 | 2.2
CCOc1ccc(S(=O)(=O)N2CCN(C)CC2)c(C)c1C | -50.4* | 1.9 | 0.6 | 0.3 | -3.9
CCc1nn(CC(=O)NCCc2ccc(SC)cc2)c(=O)c2cc3sccc3n12 | -18.6 | -0.7 | -4.0 | 0.2 | 1.1
COc1cccc(CN(C)C(=O)c2ccc(COc3ccc(Cl)cc3)cc2)c1OC | -19.0 | 54.4* | 7.1 | -0.8 | .
COc1ccc(C(CCNC(C)c2ccccc2)c2ccc(F)cc2)cc1 (stereo not given) | 0.4 | 55.5* | -2.9 | 1.6 | 4.2
Cc1ccc2cc(CN(c3ccccc3C)S(=O)(=O)c3ccccc3)c(=O)[nH]c2c1 | 13.0 | 1.8 | 7.9 | 0.1 | -0.6
CCc1nc(NCC2CCCO2)c(C#N)c2c1COC(C)(C)C2 (stereo not given) | -34.9* | 1.2 | 8.4 | -1.2 | -2.1
Cc1ccc(S(=O)(=O)NCCC(=O)O)cc1 | 0.5 | 2.0 | -0.5 | -0.2 | -2.1
Cc1nnc2n(-c3ccccc3)c(=O)c3c4c(sc3n12)COC(C)(C)C4 | -7.3 | 2.7 | 25.2 | -0.5 | -3.4
CCOC(=O)c1ccc(N/C=C\C(=O)c2cccc(OC)c2)cc1 | -46.4* | 11.3 | -9.0 | 0.4 | 1.5
COc1cccc(/C=N/NC(=O)CNC(=O)c2cccnc2)c1O | -19.8 | 1.0 | 1.9 | 0.3 | -7.4
O=C1CN(C(=O)c2cccc(S(=O)(=O)N3CCCC3)c2)c2ccccc2N1 | 14.5 | 0.6 | 40.7* | -0.2 | -0.6
COC(=O)Cn1c(=O)n(CCc2ccccc2)c(=O)c2c3c(sc21)CCCC3 | -3.9 | 2.0 | 13.0 | 0.5 | -6.0
Brc1ccccc1OCCCN1CCCC1 | -44.6* | 3.0 | -0.1 | 0.6 | -11.3
O=C1C(=O)N(C2CCN(S(=O)(=O)c3ccc(F)cc3)CC2)CCN1Cc1ccccc1 | 24.0 | 3.1 | -2.5 | 0.1 | -0.5
COc1cc(C(=O)Nc2ccc(NC(=O)c3ccc(C(C)(C)C)cc3)cc2)cc(OC)c1OC | -4.3 | 1.6 | 2.3 | 0.6 | -3.0
Cc1[nH]c(=O)nc(SCc2ccc(Cl)c(Cl)c2)c1C#N | -11.4 | 2.6 | -1.5 | -0.3 | -5.7
O=C(Nc1ccccc1N1CCOCC1)C1=NN(c2ccccc2)C(=O)CC1 | -12.4 | 1.2 | 0.7 | -0.2 | 2.1
SMILES | D1 antagonist | D1 agonist | TRHR PAM | TRHR ag | D1 PAM
Cc1ccc(S(=O)(=O)NCC(=O)NC2CCCC2)cc1 | 7.7 | -0.5 | -1.3 | -0.4 | -4.0
N#C/C(=C(/O)c1ccc(Br)s1)c1nc2ccccc2[nH]1 | -44.7* | 4.0 | -6.1 | 0.7 | -6.8
CCOC(=O)Cc1csc(NC(=O)c2ccc(Br)s2)n1 | -36.1* | 6.3 | -4.9 | -0.1 | -7.0
COc1ccc(NC(=S)N2CCN(S(=O)(=O)c3ccccc3)CC2)cc1OC | 1.1 | 5.7 | 1.1 | 0.8 | 1.1
COc1cccc(CN(C)C(=O)C23CC4CC(CC(C4)C2)C3)c1 | -34.3* | 2.4 | 22.7 | 0.4 | 3.1
CCOCCCn1c(SCC(=O)Nc2cccc(OC)c2)nc2ccccc2c1=O | -46.2*! | 1.5 | -7.0 | -0.6 | -3.5
CSc1nnc(C)c(/C=C/NOCc2ccc(Cl)cc2)n1 | -12.2 | 1.8 | 4.1 | -1.0 | -2.8
O=C(O)c1ccc(Cl)c(NCc2ccncc2)c1 | -7.5 | 4.4 | 10.8 | 0.6 | -0.4
CCOc1ccc(NC(=O)Cn2c(=O)n(CCc3ccccc3)c(=O)c3c4c(sc32)CCCC4)cc1 | -35.8* | -1.4 | 10.7 | 1.1 | -1.9
O=C(COC(=O)c1cccc(S(=O)(=O)N2CCCC2)c1)Nc1ccccc1C(F)(F)F | -33.2* | 7.8 | -8.9 | 0.0 | -2.8
CCSc1nnc(SCC(=O)c2c(N)n(C)c(=O)n(C)c2=O)s1 | 10.5 | 3.9 | -1.1 | 0.5 | -4.0
Cc1c(-c2ccccc2)nc2ccccc2c1C(=O)Oc1ccc([N+](=O)[O-])cc1 | -33.2* | 2.7 | -4.2 | 0.3 | -7.2
C=CCCC(=O)N(C)CCO | 1.5 | -0.6 | 1.9 | 0.1 | 5.2
COc1ccc(N2CCN(CCNC(=O)Nc3cc(Cl)ccc3OC)CC2)cc1 | -18.2 | 44.4* | 29.1 | -1.6 | -16.3
CCOc1ccc(OCCCCNC(C)(C)C)cc1 | -81.1* | 8.0 | -2.0 | -2.4 | -6.0
Cc1cc(S(=O)(=O)C(CNC(=O)c2ccc(OC(C)C)cc2)c2cccs2)ccc1F (stereo not given) | -73.7* | 0.7 | -5.8 | 0.3 | -1.0
CCCc1n[nH]c2c1C(=O)CC(C)(C)C2 | 8.8 | 1.7 | 14.4 | 0.1 | 33.1*
COC(=O)c1ccc(NC(=O)C(c2ccccc2)N2Cc3ccccc3C2=O)cc1 (stereo not given) | 2.0 | 3.4 | 3.8 | 2.0 | 3.1
Cc1ccc(NC(=O)CN2C(=O)c3ccccc3Sc3ccc(C(=O)N4CCOCC4)cc32)c(Cl)c1 | 6.9 | 0.1 | -3.2 | -0.2 | -3.5
CCc1nn(CC(=O)NCCN(CC(C)C)CC(C)C)c(=O)c2cc3sc(C)cc3n12 | 3.5 | -0.8 | 54.7* | -0.4 | -2.8
Cc1ccccc1NC(=O)CSc1c(C(C)C)cnc2c1c(=O)n(C)c(=O)n2C | 12.4 | 1.0 | -5.3 | -0.4 | 2.7
Cc1nc(-c2ccc(S(=O)(=O)Nc3ccccc3C)cc2)co1 | -23.3 | 14.0 | 2.9 | -0.5 | -7.0
CC1CCN(S(=O)(=O)c2ccc3c(c2)CC(C)N3C(=O)C2CCC2)CC1 (stereo not given) | -34.3* | 12.1 | -7.3 | 0.3 | -13.1
COc1ccc(-c2n(CC(=O)OC3CC(C)CCC3C(C)C)c3ccccc3[n+]2C)cc1 (stereo not given) | 16.9 | 2.8 | -3.6 | 0.1 | 5.5
Cc1ccccc1NC(NC(=O)OCCn1c([N+](=O)[O-])cnc1C)C(Cl)(Cl)Cl (stereo not given) | -33.1* | 5.5 | -0.2 | -1.4 | -3.8
COc1ccc(-c2[nH]ncc2C(=O)NCc2cccc(F)c2)cc1 | 14.6 | 0.7 | 37.3* | -0.5 | 2.8

Compound activity deposited in PubChem BioAssay by National Center for Advancing Translational Sciences (NCATS).
